Source: PMC4552634, “A New Set of Chemical Starting Points with Plasmodium falciparum Transmission-Blocking Potential for Antimalarial Drug Discovery” (PLoS ONE, 2015)
About 3,200 (25%) of roughly 13,000 compounds showed an effect of 50% or more. The list shows a part of the results.

The molecules below were run on P. falciparum stage V gametocytes. Conditions: 48 h, 5 µM; inhibitor.
Set-up: BacTiter-Glo ATP luminescence viability of purified stage V gametocytes in 384-well plates, per cent inhibition versus DMSO
For `Cc1cc(C)c2c(c1)C(=NO)CCN2` [TCMDC-140382], the “% Inhibition” value was -79.12%. In the case of `FC(F)(F)c1ccc2nc(-c3ccc(-c4cccc(CNCc5ccccc5)c4)cc3)[nH]c2c1` [TCMDC-132704], the “% Inhibition” value is reported as 67.94%. `O=C(CCN(Cc1ccco1)c1nc(-c2ccc(F)cc2)nc2ccccc12)NC1CC1` [TCMDC-124785] was tested, and the “% Inhibition” value was -4.08%. With `CN(C)c1ccc(CN2CCC(NC(=O)c3ccc(-c4cccc(C(F)(F)F)c4)s3)CC2)cc1` [TCMDC-134325] the “% Inhibition” value was -44.98%. For `Cc1ccc(-c2[nH]n3c(=O)c4c(nc3c2C)CCCC4)cc1` [TCMDC-124479], the “% Inhibition” value was 75.27%. For `CC(Nc1ccnc2cc(Cl)ccc12)c1ccc(S(N)(=O)=O)cc1` (stereo not drawn) [TCMDC-125107], the “% Inhibition” value was 16.92%. For `COC(=O)c1ccc(-c2ccc(-c3cccnc3)cc2C)cc1` [TCMDC-139074], the “% Inhibition” value was 95.09%. With `O=C(NCC1CCN(CC2CCCCC2)C1)c1cc(-c2cccc(Cl)c2)cs1` (stereo not drawn) [TCMDC-134423] the “% Inhibition” value was 42.83%. In the case of `CSc1ccc(CN2CCC(CNC(=O)c3cc(-c4ccccc4F)cs3)C2)cc1.O=C(O)C(F)(F)F` (stereo not drawn) [TCMDC-134460], the “% Inhibition” value is reported as 78.38%. For `CC(C)c1cc(C(=O)N[C@@H](Cc2ccccc2)[C@H](O)CNC2CCCCC2)cc(N2CCCC2=O)c1` [TCMDC-138861], the “% Inhibition” value was 41.96%. `O=[N+]([O-])c1cccc(S(=O)(=O)N2CCN(CC(O)COc3ccc(-c4ccccc4)cc3)CC2)c1` (stereo not drawn) [TCMDC-125015] was tested, and the “% Inhibition” value was -58.05%. With `CCc1nc(N)nc(N)c1-c1ccccc1` [TCMDC-124296] the “% Inhibition” value was -28.74%. In the case of `COc1ccc2c(c1)CC(C)(C)NC2CCCCCCCCC1NC(C)(C)Cc2cc(OC)ccc21` (stereo not drawn) [TCMDC-137935], the “% Inhibition” value is reported as 92.87%. In the case of `O=C(Nc1ccc(Cl)c(Cl)c1)Nc1ccc2nccc(N3CCN(Cc4ccccc4)CC3)c2c1` [TCMDC-139649], the “% Inhibition” value is reported as 65.98%. For `Cc1ccc(Cc2cnc(CN3CCCCC3)c(O)c2)cc1` [TCMDC-125485], the “% Inhibition” value was 30.78%. With `O=C(/C=C/c1ccc(Cl)c(Cl)c1)NCCCCCN1CCC(CCNC(=O)/C=C/c2ccc(Cl)c(Cl)c2)CC1` [TCMDC-139998] the “% Inhibition” value was 17.18%. For `CN(Cc1ccncc1)C(Cc1ccccc1)C1CCN(Cc2ccc(O)c(Cl)c2)CC1` (stereo not drawn) [TCMDC-124648], the “% Inhibition” value was -12.77%. For `Cc1cc(N[C@@H](Cc2ccccc2)C(=O)NCc2cccc(F)c2)nc(NCC2CCCCC2)n1` [TCMDC-134928], the “% Inhibition” value was 5.769%. For `CN1CCN(Cc2ccc(-c3ccc4c(Nc5ccc(F)cc5Cl)ccnc4c3)o2)CC1` [TCMDC-138452], the “% Inhibition” value was 13.09%. `CCN(CC)CCOc1ccc(NC(=O)c2oc3ccccc3c2C=Cc2ccccc2)cc1` [TCMDC-132102] was tested, and the “% Inhibition” value was 24.22%. In the case of `FC(F)(F)c1cccc(N2CCC(CN3CCC(c4c[nH]c5ccccc45)CC3)CC2)n1` [TCMDC-134280], the “% Inhibition” value is reported as 19.45%. With `CCN1C(c2ccc(Cl)cc2)C(CNCc2ccccc2O)CC1(C)CO` (stereo not drawn) [TCMDC-124672] the “% Inhibition” value was -22.05%. `CS(=O)(=O)c1ccc(CNCc2ccc(-c3ccc(-c4nc5cc(C(F)(F)F)ccc5[nH]4)s3)cc2)cc1.O=C(O)C(F)(F)F` [TCMDC-132906] was tested, and the “% Inhibition” value was -5.935%. With `Nc1nc2ccc(CN(C=O)c3ccc(C(=O)N[C@@H](CCC(=O)O)C(=O)O)cc3)cc2c(=O)[nH]1` [TCMDC-132048] the “% Inhibition” value was 3.734%. With `CCc1ccc(OCc2ccccc2C(=O)Nc2ccc3nc(C)cc(N)c3c2)cc1` [TCMDC-125882] the “% Inhibition” value was 102.8%. In the case of `COc1cccc(CNC[C@@H](O)[C@H](Cc2ccccc2)NC(=O)c2cc(C(C)C)cc(N3CCCC3=O)c2)c1` [TCMDC-134130], the “% Inhibition” value is reported as 14.96%. With `Cc1ccc(-c2nnc(Nc3ccc(C(=O)N4CCCCC4)cc3)c3ccccc23)cc1S(=O)(=O)NCC1CCCO1` (stereo not drawn) [TCMDC-125618] the “% Inhibition” value was 37.21%. `Cc1[nH]c(C)c(-c2ccc(Oc3ccc(Cl)c(Cl)c3)cc2)c(=O)c1Cl` [TCMDC-137396] was tested, and the “% Inhibition” value was 73.66%. In the case of `COc1cccc(C(=O)C2CC2CN(C)CCC(O)c2ccc(Cl)c(Cl)c2)c1` (stereo not drawn) [TCMDC-136793], the “% Inhibition” value is reported as 24.64%. With `Cc1cc(=O)[nH]c(-n2nc(C)cc2NC(=O)C(c2ccccc2)c2ccccc2)n1` [TCMDC-124945] the “% Inhibition” value was 2.872%. `CC[C@H]1CN2CC[C@H]1C[C@H]2[C@H](O)c1cc(-c2cccc(F)c2)nc2ccc(OC)cc12` [TCMDC-141194] was tested, and the “% Inhibition” value was 63.72%. `O=S(=O)(NCCN1CCCC1)c1ccc(-c2cccc(CNC3Cc4ccccc4C3)c2)s1` [TCMDC-132217] was tested, and the “% Inhibition” value was 90.5%. With `Cc1ccccc1C1CCN(c2ccc(C(=O)Nc3ccc(F)cc3)cn2)CC1` [TCMDC-134611] the “% Inhibition” value was 39.85%. With `Cc1cccc2[nH]c(-c3cccc(-c4ccc(NC(=O)Nc5cccc(C#N)c5)cc4)c3)nc12` [TCMDC-133192] the “% Inhibition” value was 2.358%. For `O=C(Nc1cccc(-c2nn3ncccc3c2-c2ccnc(Nc3cccc(-c4cnco4)c3)n2)c1)c1c(F)cccc1F` [TCMDC-135550], the “% Inhibition” value was -49.22%. For `COc1ccc(N2C(N)=NC(N)=NC2(C)C)cc1OC` [TCMDC-124282], the “% Inhibition” value was 18.93%. In the case of `CN(CCCNC(=S)NC12CC3CC(CC(C3)C1)C2)CCCNc1ccnc2cc(Cl)ccc12` [TCMDC-137885], the “% Inhibition” value is reported as 114.9%. With `c1cncc(Oc2ccc(Nc3ccnc4cc(-c5cccc(CN6CCCCC6)c5)ccc34)cc2)c1` [TCMDC-138491] the “% Inhibition” value was 61.6%. With `Cc1cc(N[C@@H](Cc2ccccc2)C(=O)NCCc2ccccc2)nc(NCc2ccccc2C)n1` [TCMDC-134907] the “% Inhibition” value was -0.7865%. With `COc1ccc(C(=O)CC(=O)c2ccc(OC)cc2OC)c(OC)c1` [TCMDC-123465] the “% Inhibition” value was 12.1%. With `c1cc(COc2ccc(C3=NCCN3)cc2)nc(COc2ccc(C3=NCCN3)cc2)c1` [TCMDC-137805] the “% Inhibition” value was -1.887%. With `CN(C)Cc1cccc(CNC(=O)c2sccc2OCc2ccc(Cl)cc2)c1` [TCMDC-133072] the “% Inhibition” value was 41.43%. In the case of `Cc1ccc2c(c1)nc(N)n2C[C@H](O)c1ccccc1` [TCMDC-138693], the “% Inhibition” value is reported as 42.68%. For `COc1cccc(C(=O)Nc2ccc(Oc3ccc(Cl)cc3)cc2)c1` [TCMDC-123807], the “% Inhibition” value was -8.512%. In the case of `O=[N+]([O-])c1ccc2nc(Nc3ccc(Cl)c(Cl)c3)c(Nc3ccc(Cl)c(Cl)c3)nc2c1` [TCMDC-125794], the “% Inhibition” value is reported as 113.6%. For `N#Cc1ccc(N[C@@H](CC2CCCCC2)C(=O)Nc2ccc(-c3ccccc3)cc2)c2ccccc12` [TCMDC-136629], the “% Inhibition” value was 57.71%. `O=C(Nc1cccc(F)c1)N1CCC(NS(=O)(=O)c2ccc(Br)cc2)CC1` [TCMDC-139438] was tested, and the “% Inhibition” value was 2.418%. With `CCOC(=O)c1cncc(/C=C/c2cc(C)cnc2N)c1` [TCMDC-134321] the “% Inhibition” value was 18.35%. With `COc1ccc(-c2cc(C(=O)N[C@@H](CC3CCCCC3)C(=O)NC3CCCc4ccccc43)ccc2O)cc1` (stereo partly drawn) [TCMDC-140806] the “% Inhibition” value was 24.41%. In the case of `Cc1cc(N[C@@H](Cc2ccccc2)C(=O)NCCc2ccccc2)nc(NCCOc2ccccc2)n1` [TCMDC-134879], the “% Inhibition” value is reported as 65.02%. `Clc1ccc(Cl)c2[nH]c(CNCCCNc3nc4ccccc4[nH]3)cc12` [TCMDC-139957] was tested, and the “% Inhibition” value was 50.82%. In the case of `Cc1ccnc(Nc2nc(-c3ccccn3)cs2)c1` [TCMDC-125769], the “% Inhibition” value is reported as 115.7%. With `CN1CCN(c2ccnc3ccc(NC(=O)Nc4ccc5c(c4)CCC5=O)cc23)CC1` [TCMDC-139266] the “% Inhibition” value was 0.4556%. In the case of `c1ccc(-c2cc(NCCCn3ccnc3)nc(-c3cccnc3)n2)cc1` [TCMDC-125422], the “% Inhibition” value is reported as 8.996%. With `CCC[C@@H]([C@@H](CC(C)C)C(=O)N[C@@H](CCCNc1nccc(C(F)(F)F)n1)C(=O)Nc1nccs1)N(O)C=O` [TCMDC-137458] the “% Inhibition” value was 53.7%. For `Cc1cc(N[C@@H](CC(C)C)C(=O)NCCc2ccccc2)nc(NCCc2ccc(F)cc2)n1` [TCMDC-134796], the “% Inhibition” value was 48.22%. With `O=C(Nc1ccccc1)N(Cc1cccc(-c2ccc(CNCCc3ccccc3)cc2)c1)C1CCN(Cc2ccccc2)CC1` [TCMDC-140588] the “% Inhibition” value was 106.9%. `Cc1[nH]c2ccccc2c1CC1CCN(CC2CCN(C(=O)/C=C/c3ccc(Cl)c(Cl)c3)CC2)CC1` [TCMDC-140128] was tested, and the “% Inhibition” value was -40.98%. For `CC(C)c1ccc(Cn2cc(-c3ccncc3)c3cc(OCc4ccccc4)ccc32)cc1` [TCMDC-137225], the “% Inhibition” value was 2.514%. For `Cc1cnc(N)c(/C=C/c2cncc(C(=O)NCCc3ccc(Cl)cc3Cl)c2)c1` [TCMDC-134509], the “% Inhibition” value was -9.663%. In the case of `CCC(CC)OC(=O)C(C)c1cccc(C(=O)c2ccccc2)c1` (stereo not drawn) [TCMDC-138666], the “% Inhibition” value is reported as -7.418%. In the case of `CCN(CC)CCN(Cc1ccc(-c2ccc(C#N)cc2)cc1)C(=O)Cn1c(CCc2cccc(F)c2F)nc(=O)c2ccccc21` [TCMDC-141150], the “% Inhibition” value is reported as 0.7472%. With `COCCn1c(Sc2ccc(C#N)c([N+](=O)[O-])c2)nnc1-c1ccc(N(C)C)cc1` [TCMDC-135613] the “% Inhibition” value was 43.33%. `COc1ccc(F)cc1-c1ccc(C(=O)N2CCCN(c3ccc(C(F)(F)F)cn3)CC2)cc1` [TCMDC-133384] was tested, and the “% Inhibition” value was -50.34%. `COc1ccc2nccc([C@@H](O)CN3CCC(NC(=O)C(=Cc4ccc(C#N)cc4)c4ccc(-c5ccccc5)cc4)CC3)c2c1` [TCMDC-141112] was tested, and the “% Inhibition” value was -10.17%. For `Cc1cc(N2CCCC2=O)ccc1-c1ccc(C(=O)N2CCC(Oc3cccc(Cl)c3)CC2)cc1` [TCMDC-136525], the “% Inhibition” value was -32.31%.
